Pf growth 48h: Primary qHTS for delayed death inhibitors of the malarial parasite plastid, 48 hour incubation; 310,000 compounds, 5.9% hits; AID 504832, 2011; Potency, µM (series often up to 28.7 µM), usual class: inhibitors; P. falciparum luciferase growth in erythrocytes, 48 h
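Cell-based growth assay: transgenic P. falciparum expressing firefly luciferase, cultured in red cells within RPMI 1640 containing 0.5% w/v Albumax, 24 mM bicarbonate and gentamycin. A drop in luciferase activity indicates inhibition.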
Pf growth 96h: Primary qHTS for delayed death inhibitors of the malarial parasite plastid, 96 hour incubation. 320,000 compounds, 6.9% hits. Potency, µM (series often up to 28.7 µM), most hits filed as inhibitors. P. falciparum luciferase reporter growth, 96 h
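Readout is luminescence from an integrated firefly luciferase in P. falciparum. Red cells, 2% hematocrit and 0.05% parasitemia final, were cultured with compound through two parasite generations (96 hours) at 37 C, 5% CO2.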
HCV inhibitor: qHTS Assay for Inhibitors of Hepatitis C Virus (HCV). AID 651820, 2012. Huh7.5.1 HCVcc-Cre infection, luciferase reporter, 44 h. 340,000 compounds, 3.4% hits. Potency, µM (top dose mostly 41.8 µM), hits mostly inhibitors
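Antiviral activity was scored by luciferase reporter output from cells infected with HCVcc-Cre (~0.5 moi) in presence of compound, 44 h infection period, cells seeded 1,000/well 4 h prior.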
HCMV inh: qHTS Assay for inhibitors of the human cytomegalovirus (HCMV). HFF cells, HCMV-luciferase reporter, 72 h; stronger effect = lower value. activity change, negative = inhibition, % at 57.5 µM. 410,000 compounds, 4.5% hits; in the data active = activity change below about -60%; inconclusive = no clear call, values can overlap the other calls; inactive = above about -39%
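Steps: HFFs plated, 16 h 37C; compounds added; HCMV-luciferase added to MOI 1 PFU/cell; 72 h 37C; OneGlo reagent, 5 min room temperature; luminescence read, normalized to controls.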
A number is an active result; – = inactive; ? = inconclusive; · = no result given; [ ] = dose if it differs, or a comment. Rows were chosen to be rich in hits. Some 13% of all compounds tested hit in one or more screens of this group. Unless noted, calls follow the shape of the dose curve; as a rule, active = well fitted inhibition curve with a large enough effect; inconclusive = small, poorly fitted or top-dose-only effect, or another doubt; inactive = no such curve, though single readings can be large or run the other way.

SMILES	Pf growth 48h	Pf growth 96h	HCV inhibitor	HCMV inh
COc1ccccc1NC(=O)CC1Nc2ccccc2NC1=O (configuration not stated)	3.7µM	·	10µM	–
CCCCC[C@@H]1[C@@H]2C(=C(OCC)C[C@@H]3C(=O)N(c4ccccc4)C(=O)[C@H]23)[C@H](c2ccccc2)N1S(=O)(=O)c1ccc(C)cc1	·	·	·	–
Cc1cc2c(NC(=O)Nc3ccc(C(F)(F)F)cc3)cccc2nn1	10µM	9.3µM	–	–
COc1ccc(CNC(=O)CC2N=C3c4ccccc4N=C(SCC(=O)Nc4ccc(C(C)C)cc4)N3C2=O)cc1 (configuration not stated)	·	·	·	–
COc1ccc(N2CCN(C(=O)c3ccc(CS(=O)(=O)c4ccccc4C)o3)CC2)cc1	–	10.4µM	?	–
Cc1ccc(C2SCC(=O)N2Cc2ccccc2)cc1 (configuration not stated)	–	13.1µM	–	–
Nc1ncnc2c1ncn2[C@@H]1O[C@H](COS(=O)(=O)O)[C@@H](O)[C@H]1O	13µM	?	–	–
COc1ccccc1-c1oc2ccccc2c1C#CC(C)(C)O	?	?	10µM	–
CCOC(=O)C1=NN(c2ccccc2)C2(S1)SC(C(C)=O)=C(C)N2c1ccccc1 (configuration not stated)	–	·	?	?
COc1cc(C2SCC(=O)N2Cc2ccccc2)ccc1O (configuration not stated)	–	9.28µM	–	–
CC(=O)n1cc(Nc2ccc([N+](=O)[O-])cc2)c2ccccc21	?	–	–	–
CCCc1cc(C(=O)NCc2ccco2)no1	·	13µM	–	–
CC(=O)N(\C=C/C=C/C=C1\Sc2ccccc2C1=O)c1ccccc1	?	–	?	–
CSCCC(NC(=O)C1CCCCC1)C(=O)Nc1ccc(F)c(Cl)c1 (configuration not stated)	·	·	·	–
COc1ccc(S(=O)(=O)N2CCOCC2)cc1NC(=O)c1cc(C)oc1C	?	12µM	–	–
Cc1cc2nc(-c3cccc(NC(=O)COc4ccc(Cl)c(C)c4)c3)oc2cc1C	·	·	·	–
CS(=O)(=O)c1cccc(C(=O)Nc2cccc(-c3nc4ccccc4[nH]3)c2)c1	–	?	–	–
CCc1sc(Nc2cccc(Cl)c2)nc1-c1cc2cccc(OC)c2oc1=O	·	·	·	–
O=C(NCCCN1CCOCC1)c1ccc2c(=O)n(Cc3ccc(Cl)cc3)c(=S)[nH]c2c1	?	?	?	–
Cc1ccc(NC(=O)CSc2nc3c(c(=O)[nH]2)CN(Cc2ccccc2)CC3)cc1Cl	·	·	·	–
Cc1cc(=O)n(Cc2ccc(F)cc2Cl)c2c1c(C)nn2-c1ccccc1	·	·	·	–
Cc1cccc(C)c1NC(=S)N/N=C1\CC2CC=CC12 (configuration not stated)	?	9.3µM	–	–
CCOc1ccc2oc(=O)cc(CN3CCN(C(=O)c4ccc(Cl)cc4)CC3)c2c1	·	·	·	-67
CNC1C(O)C(OC2C(NC(=O)C(O)CN)CC(N)C(OC3OC(CN)C(O)C(O)C3O)C2O)OCC1(C)O (configuration not stated)	–	–	·	·
O=C(NCCN1CCCCCC1)C1CCC(CNS(=O)(=O)c2cccc3cccnc23)CC1 (configuration not stated)	·	?	–	–
SMILES	Pf growth 48h	Pf growth 96h	HCV inhibitor	HCMV inh
COc1ccc(CCN2C(=O)CSC2c2ccc(OC)c(OC)c2)cc1OC (configuration not stated)	–	–	–	–
Cc1ccc(NC(=O)CN2C(=O)C3CC=C(Cl)CC3C2=O)cc1 (configuration not stated)	–	–	–	–
COc1ccc(NC(=O)c2cc3ccccc3cc2O)cc1	?	8.28µM	?	–
COc1ccc(NC(=O)c2cc3ccccc3cc2OC)cc1OC	–	?	11.2µM	–
CC(=O)c1ccc(NC(=O)CSc2nccn2Cc2ccco2)cc1	·	·	·	–
CCOc1ccc(NS(=O)(=O)c2ccc(NC(=S)NC(=O)C(C)C)cc2)cc1	–	·	–	–
CCN(c1ccccc1)c1nnc(NC(=O)Nc2cccc(Br)c2)s1	·	·	·	–
COc1ccccc1CCNC(=O)C1CCN(c2nnc(-n3cccc3CNc3ccc(C)cc3)s2)CC1	·	·	·	–
COc1cc(-c2n[nH]c3ccnc(-c4cccc(OC(F)(F)F)c4)c23)cc(OC)c1OC	·	·	·	–
Cc1ccc2[nH]c(C(=O)N/N=C/c3ccccc3O)c(C)c2c1	2.3µM	4.7µM	3.5µM	-100
COc1ccccc1Cn1c(=O)c2ccccc2n2c(Sc3ncnc4sccc34)nnc12	?	–	10µM	?
CCN(CC)c1c([N+](=O)[O-])c(=O)sc2ccccc12	–	–	–	–
O=C(CCc1nc(-c2ccccc2F)no1)Nc1ccc(Oc2ccccc2)cc1	–	?	?	-63.7
CN(CCc1ccccc1)C(=O)c1ccc(NC(=O)Cc2ccc(NC(=O)C3CCCN(C(=O)C4CCCC4)C3)cc2)cc1 (configuration not stated)	·	·	?	-68
Cc1[nH]c2ccccc2c1/C=C(\C#N)C(=O)NCc1ccccc1	–	–	?	–
CS(=O)(=O)N1CCN(c2ccccc2NC(=O)c2ccc(-c3ccc(Br)cc3)o2)CC1	?	·	6.3µM	–
CC1OC(OC2CCC3(C)C(CCC4C3CC(O)C3(C)C(C5=CC(=O)OC5)CCC43O)C2)CC(O)C1OC1CC(O)C(OC2CC(O)C(OC3OC(CO)C(O)C(O)C3O)C(C)O2)C(C)O1 (configuration not stated)	–	?	·	·
CCCn1cnc2c1c(=O)n(CCCCC(C)=O)c(=O)n2C	12µM	–	·	–
COc1ccc(/C=C/C(=O)Oc2ccc(C)c(C)c2)cc1OC	?	–	–	?
CCCN1C(=O)C(Cc2nc3ccccc3c(=O)n2-c2cccc(C)c2)c2ccccc21 (configuration not stated)	·	·	·	–
COc1ccc(CCC(=O)Nc2nc(C)c(C(=O)N(C)C)s2)cc1	7.4µM	?	–	–
COc1ccccc1-n1c(/C=C/c2ccccn2)nc2ccccc2c1=O	?	?	?	-101
Cc1ccc(CNC(=O)c2cc(C3CC3)nc3c2c(C)nn3-c2cccc(Cl)c2C)cc1	·	·	·	–
Cc1ccc(S(=O)(=O)N2CCC(=O)N(C(COCc3ccc(Cl)c(Cl)c3)Cc3ccccc3)CC2)cc1 (configuration not stated)	9.3µM	?	–	·
COc1ccc(Cn2c(C(=O)O)c(CNCCc3ccco3)c3ccc(OC)cc32)cc1	·	·	·	–
SMILES	Pf growth 48h	Pf growth 96h	HCV inhibitor	HCMV inh
CCOC(=O)C1=C(N)OC2=C(C(=O)CCC2)C12C(=O)N1c3c(ccc(C)c32)C(C)=CC1(C)C (configuration not stated)	?	11.7µM	–	–
COc1ccc(C2CC(=O)c3cc(-c4nc(-c5cccc([N+](=O)[O-])c5)cs4)c(=O)n(-c4ccccc4N)c3C2)cc1 (configuration not stated)	·	·	·	–
CC(Oc1ccc(Cl)cc1)C(=O)Nc1nccs1 (configuration not stated)	4.1µM	·	–	–
COC(=O)C1CN(C(=O)COc2ccccc2C)c2ccccc2O1 (configuration not stated)	–	–	–	–
COc1ccc(-c2nc3cnc(Nc4cccc(OC(F)(F)F)c4)cc3n2C)cc1OC	·	·	·	–
CCc1ccc(-c2[nH]nc3nc(-c4ccc(OC)cc4)cc(C(=O)NCCc4ccc(OC)c(OC)c4)c23)cc1	·	·	·	-91
CCN1C(=NCCCOC(C)C)N[C@@H](CCc2ccccc2)[C@H](C(=O)NCCCOC(C)C)[C@H]1C	4.7µM	4.7µM	–	–
C=CCNC(=S)NN=C1CCCCCCC1	8.3µM	–[5.75 µM]	–	-113
COc1ccc(C(=O)CCC(=O)Nc2ccc(C)c(Cl)c2)cc1	·	·	·	–
CCOC(=O)C1=C(C)OC(N)=C(C#N)C1c1cc2c(cc1Br)OCO2 (configuration not stated)	–	–	–	–
